FMDV antiviral = High Throughput Screening for Foot and Mouth Disease Virus Antivirals. AID 1159524, 2015. 410,000 tested, 1.2% active. Potency, µM (highest dose often 57.9 µM), actives largely listed as inhibitors. FMDV antiviral cell-based qHTS; calls by dose curve; tested in HEK293T cells; note: read-out not given here; nearly all actives have a fitted effect of over 45% in size
Cycloheximide cs = Cycloheximide Counterscreen for Small Molecule Inhibitors of Shiga Toxin; 300,000 tested, 12% active; cell reporter, cycloheximide protein synthesis inhibition counterscreen; max response, %; in the data active = max response mostly above about 13%, no sharp cut-off; inactive = mostly below about 14%; note: read at 38.3 µM for the half of the compounds with a filed dose
Shiga inhibitor = A qHTS for Small Molecule Inhibitors of Shiga Toxin; Vero cells, Shiga toxin protein synthesis inhibition reporter; inhibition, % at 38.7 µM; 290,000 tested, 9.2% active; in the data active = inhibition mostly above about 28%, no sharp cut-off; inactive = mostly below about 43%
Sm TGR block = qHTS Assay for the Inhibitors of Schistosoma Mansoni Peroxiredoxins. Schistosoma mansoni thioredoxin glutathione reductase (TGR), Q962Y6. Potency, µM (series often up to 114 µM), usual class: inhibitors. purified TGR, DTNB reduction, TNB absorbance 405 nm. 360,000 tested, 3% active; active = well fitted inhibition curve with a large enough effect; inconclusive = small, poorly fitted or top-dose-only effect; inactive = no such curve, though single readings can be large or run the other way; note: nearly all actives have a fitted effect of over 60% in size
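TGR 20 nM + NADPH 100 uM (dispensed conc.), cpd preinc 15 min RT; start with NADPH (500 uM addition) then DTNB (15 mM addition). Kinetic TNB absorbance, 405 nm filter. Four-parameter Hill fit across titration.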
Large screens that a line does not name were inactive. Most compounds without a hit are left out; they make up all but 12% or so of the library.

Cc1cccc(OCCSc2nc3ccccc3n2CC(=O)N2CCOCC2)c1C	none (no result: Cycloheximide cs, Shiga inhibitor)
COc1ccc2ccccc2c1C1CC(=O)N2CN(C)CSC2=C1C#N (stereo not given)	Sm TGR block 10µM
CCc1ccc(CNC(=O)c2ccc3c(c2)nc2n3CCOC2)cc1	none (no result: Cycloheximide cs, Shiga inhibitor)
O=C(Cc1ccc(Br)cc1)NC1CCCCC1	Cycloheximide cs 22.5, Sm TGR block inconclusive
CCOC(=O)c1sc(S(C)=O)c2c1CCc1conc1-2 (stereo not given)	Sm TGR block 1µM
Cc1cccc(/C=N/NC(=O)Cc2cccs2)c1	Cycloheximide cs 33, Shiga inhibitor 72
CCOc1ccc(NC(=O)CSC2=Nc3ccccc3C3=NC(CC(=O)NCc4ccccc4OC)C(=O)N23)cc1 (stereo not given)	none (no result: Cycloheximide cs, Shiga inhibitor)
CN(C)CCOC(=O)c1ccc(COc2ccccc2Br)o1	none
Cc1nc(NC(=O)c2ccc3c(c2)OCO3)ccc1Br	Cycloheximide cs 46, Shiga inhibitor 55 (no result: Sm TGR block)
COc1ccc(C(=O)Nc2ccc(C(=O)OCc3cc(=O)n4nc(C5CC5)sc4n3)cc2)cc1	none (no result: Cycloheximide cs, Shiga inhibitor)
Cc1nc2ccccc2c(=O)n1/N=C/c1cccs1	Cycloheximide cs 24.9
CS(=O)(=O)CC[C@@H](C(=O)NCCc1ccccc1)N1Cc2ccccc2C1=O	none (no result: Cycloheximide cs, Shiga inhibitor)
Fc1ccc(/C=N/N2CCN(Cc3ccccc3)CC2)cc1	Cycloheximide cs 20, Shiga inhibitor 62
Cc1ccc(C2=NN(S(=O)(=O)c3ccccc3)C(c3ccccc3O)C2)cc1 (stereo not given)	Cycloheximide cs 20, Shiga inhibitor 69
CCOC(=O)c1ccc(NC(=O)Nc2ncccc2C)cc1	none
Clc1ccc2c(c1)[C@H]1OCC[C@H]1[C@@H](c1ccco1)N2	Cycloheximide cs 25, Shiga inhibitor 66, Sm TGR block 40µM
COc1ccc(Cl)cc1NC(=O)C(=O)NCc1ccc(Cl)cc1	FMDV antiviral inconclusive (no result: Cycloheximide cs, Shiga inhibitor)
NC(=O)Nc1ccc(C(=O)OCC(=O)Nc2sccc2C(N)=O)cc1	none (no result: Cycloheximide cs, Shiga inhibitor)
Cc1cccc(NC(=O)CCCn2c(C)c3cnn(-c4ccccc4)c(=O)c3c2C)c1C	none (no result: Cycloheximide cs, Shiga inhibitor)
Cc1cc(Cl)ccc1NC(=S)Nc1cccnc1	Sm TGR block 18µM
COc1cc(NC(=O)CSc2nc3ncccc3o2)cc(OC)c1	none (no result: Cycloheximide cs, Shiga inhibitor)
Cc1ccc2[nH]c(-c3ccccc3)c(CN(C)C)c(=O)c2c1	Cycloheximide cs 40.7
CC1=CC(=O)C2=C(C)C[C@@H]3OC(=O)[C@@H](C)[C@H]3C=C12	none (no result: Cycloheximide cs, Shiga inhibitor, Sm TGR block)
O=C(/C=C/c1ccc(Cl)cc1)Nc1nc(-c2cccs2)ns1	none (no result: Cycloheximide cs, Shiga inhibitor)
Cc1nc2ccccc2c(=O)n1-c1ccc(NC(=O)c2ccc([N+](=O)[O-])cc2)cc1	FMDV antiviral inconclusive (no result: Cycloheximide cs, Shiga inhibitor)
Oc1[nH]c2ccccc2c1N=Nc1c(F)c(F)c(C(F)(F)F)c(F)c1F	none
COc1ccc(NC(=O)Nc2ccc3nonc3c2)cc1	Cycloheximide cs 34, Shiga inhibitor 66
O=C(Cn1c(=O)n(-c2ccccc2)c(=O)c2c3c(sc21)CCCC3)Nc1cccc(F)c1	none (no result: Cycloheximide cs, Shiga inhibitor)
CNC(=O)/C=C1\NC(C)(C)Cc2c1ccc1ccccc21	FMDV antiviral inconclusive, Sm TGR block inconclusive
Cc1nc2ccccc2nc(C)c1=NOCc1ccc(C#N)cc1	FMDV antiviral inconclusive, Cycloheximide cs 28.9, Shiga inhibitor 66.5
O=C(c1scc2c1CCCC2)N1CCCCC1	none
C=CCN(c1ccc(C(=O)NCCSc2ccccc2)cc1)S(C)(=O)=O	Cycloheximide cs 33, Shiga inhibitor 120
CCOC(=O)c1ccc(NC(=O)c2ccccc2[N+](=O)[O-])cc1	Cycloheximide cs 42.2, Shiga inhibitor 58.2
COc1ccc(CC(=O)N2CCCc3ccccc32)cc1	Cycloheximide cs 54, Shiga inhibitor 99
O=C(CCN1CCCCC1)c1ccc2c(c1)OCO2	Sm TGR block 0.28µM
O=C(CCCN1CCC(c2ccccc2)C1)c1ccc2c(c1)OCCO2 (stereo not given)	none (no result: FMDV antiviral)
O=C(CCn1nnnc1CN1CCOCC1)N1CCC(c2ccccc2F)C1 (stereo not given)	Sm TGR block 25µM
CCOC(=O)Cc1csc(NC(=O)c2ccoc2C)n1	Cycloheximide cs 29, Shiga inhibitor 84
Cc1cc(-c2nnc(CCC(=O)NCc3cc(F)cc(C(F)(F)F)c3)o2)no1	Cycloheximide cs 25
Cc1ccc(C(C)C)c(OCCCn2c(=O)oc3ccc(C)cc32)c1	none (no result: Cycloheximide cs, Shiga inhibitor)
Cc1c(C(=O)Nc2ccc(N3CCOCC3)cc2)oc2ccccc12	Cycloheximide cs 40, Shiga inhibitor 97
COc1ccc2sc(N(CCCN(C)C)C(=O)c3nc4ccccc4s3)nc2c1	none
CCC(C)NC(=O)Cn1c(=O)n(CC2CCC(C(=O)NC)CC2)c(=O)c2sccc21 (stereo not given)	none (no result: Cycloheximide cs, Shiga inhibitor)
